Results published in PubChem BioAssay AID1159580 (chemical genetic matrix, 2015).
Where “and” joins values, the source holds several entries; their conditions need not be identical. Equal entries are not always repeated. Among all 5,500 compounds or so, about 2,000 (36%) were called active. Not shown: some 18% with an inconclusive outcome. Cut-off read from the data, not from the text of the source: active = normalized growth mostly below about 0.91 (no sharp cut-off); inconclusive = no clear call, values can overlap the other calls; inactive = mostly above about 0.92. Some of the results follow.

Assay: chemical genetic growth profiling, strain panel (AID 1159580);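 note: tested at 20 µM; growth read once vehicle control cultures reached saturation at 30 °C; 1 = growth at the plate median or of vehicle wells; lower values mean less growth of the strain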
Conditions: S. cerevisiae deletion strains, growth OD

Measured: normalized growth

CC1(C)OC(=O)NC1=O
inactive: locus YAL021C, strain ccr4, stronger effect = lower value 0.996 | locus YAL026C, strain drs2, stronger effect = lower value 0.976 | locus YAL030W, strain snc1, stronger effect = lower value 1.01 | locus YBL061C, strain skt5, stronger effect = lower value 1.02 | locus YBR009C, strain hhf1, stronger effect = lower value 1 | locus YBR021W, strain FUR4, stronger effect = lower value 0.996 | locus YBR023C, strain chs3, stronger effect = lower value 1.01 | locus YBR171W, strain sec66, stronger effect = lower value 1.01 | locus YBR229C, strain ROT2, stronger effect = lower value 0.984 | locus YBR231C, strain swc5, stronger effect = lower value 1.04 | locus YBR279W, strain paf1, stronger effect = lower value 1.01 | locus YCL011C, strain gbp2, stronger effect = lower value 1 | locus YCL016C, strain dcc1, stronger effect = lower value 1 | locus YCL029C, strain bik1, stronger effect = lower value 0.969 | locus YCL069W, strain vba3, stronger effect = lower value 1 | locus YCR088W, strain abp1, stronger effect = lower value 0.994 | locus YDL005C, strain med2, stronger effect = lower value 0.997 | locus YDL035C, strain GPR1, stronger effect = lower value 1.04 | locus YDL040C, strain nat1, stronger effect = lower value 1.01 | locus YDL074C, strain BRE1, stronger effect = lower value 0.986 | locus YDL101C, strain DUN1, stronger effect = lower value 0.981 | locus YDL134C, strain PPH21, stronger effect = lower value 1.02 | locus YDL185W, strain tfp1, stronger effect = lower value 0.979 | locus YDL192W, strain arf1, stronger effect = lower value 0.985 | locus YDR001C, strain nth1, stronger effect = lower value 0.992 | locus YDR069C, strain doa4, stronger effect = lower value 1.03 | locus YDR101C, strain arx1, stronger effect = lower value 1 | locus YDR137W, strain rgp1, stronger effect = lower value 1 | locus YDR159W, strain sac3, stronger effect = lower value 0.983 | locus YDR162C, strain NBP2, stronger effect = lower value 1.01 | locus YDR195W, strain ref2 1.01 | locus YDR297W, strain sur2, stronger effect = lower value 1.02 | locus YDR318W, strain mcm21, stronger effect = lower value 0.98 | locus YDR334W, strain swr1, stronger effect = lower value 0.993 | locus YDR335W, strain msn5, stronger effect = lower value 1.02 | locus YDR388W, stronger effect = lower value 0.98 | locus YDR392W, strain spt3, stronger effect = lower value 0.944 | locus YDR502C, strain sam2, stronger effect = lower value 0.994 | locus YEL003W, strain gim4, stronger effect = lower value 1 | locus YEL037C, strain rad23, stronger effect = lower value 0.992 | locus YEL061C, strain CIN8 (second series), stronger effect = lower value 0.991 | locus YEL061C, strain CIN8, stronger effect = lower value 0.991 | locus YER015W, strain faa2, stronger effect = lower value 1.01 | locus YER016W, strain bim1, stronger effect = lower value 1.01 | locus YER110C, stronger effect = lower value 0.965 | locus YER111C, strain swi4, stronger effect = lower value 0.993 | locus YER155C, strain BEM2 (second series), stronger effect = lower value 0.972 | locus YER155C, strain BEM2, stronger effect = lower value 0.994 | locus YER167W, strain BCK2, stronger effect = lower value 0.997 | locus YFR010W, strain ubp6, stronger effect = lower value 1.03 | locus YGL078C, strain dbp3, stronger effect = lower value 0.975 | locus YGL086W, strain mad1, stronger effect = lower value 1 | locus YGL167C, strain pmr1, stronger effect = lower value 1.01 | locus YGL173C, strain kem1, stronger effect = lower value 1.04 | locus YGL227W, strain vid30, stronger effect = lower value 0.968 | locus YGL240W, strain doc1, stronger effect = lower value 1.02 | locus YGL248W, strain PDE1, stronger effect = lower value 0.985 | locus YGL253W, strain hxk2, stronger effect = lower value 1.01 | locus YGR078C, strain PAC10, stronger effect = lower value 0.992 | locus YGR135W, strain pre9, stronger effect = lower value 0.958 | locus YGR252W, strain gcn5, stronger effect = lower value 0.969 | locus YHR013C, strain ard1, stronger effect = lower value 1.01 | locus YHR027C, strain rpn1, stronger effect = lower value 1.01 | locus YHR030C, strain SLT2, stronger effect = lower value 0.994 and 1.03 | locus YHR079C, strain IRE1 (second series), stronger effect = lower value 0.983 | locus YHR079C, strain IRE1, stronger effect = lower value 1.02 | locus YHR094C, strain hxt1, stronger effect = lower value 0.972 | locus YHR129C, strain ARP1, stronger effect = lower value 0.998 | locus YHR142W, strain chs7, stronger effect = lower value 1 | locus YHR200W, strain rpn10, stronger effect = lower value 0.981 | locus YIL066C, strain RNR3, stronger effect = lower value 0.993 | locus YIL073C, strain SPO22, stronger effect = lower value 0.952 | locus YIL125W, strain kgd1, stronger effect = lower value 0.988 | locus YIR030C, strain dcg1, stronger effect = lower value 0.972 | locus YJL092W, strain hpr5, stronger effect = lower value 0.989 | locus YJL095W, strain BCK1 (second series), stronger effect = lower value 1.01 | locus YJL095W, strain BCK1, stronger effect = lower value 0.981 and 0.994 | locus YJL115W, strain asf1, stronger effect = lower value 0.992 | locus YJL129C, strain trk1, stronger effect = lower value 0.94 | locus YJL134W, strain LCB3, stronger effect = lower value 0.992 | locus YJL154C, strain vps35, stronger effect = lower value 0.995 | locus YJL164C, strain tpk1, stronger effect = lower value 0.994 | locus YJL166W, strain qcr8, stronger effect = lower value 1.03 | locus YJL168C, strain set2, stronger effect = lower value 0.974 | locus YJL187C, strain SWE1 (second series), stronger effect = lower value 0.98 | locus YJL187C, strain SWE1, stronger effect = lower value 1.02 | locus YJR043C, strain POL32, stronger effect = lower value 1.03 | locus YJR066W, strain TOR1, stronger effect = lower value 0.957
